We go through 15 sequences from paper PMC3218832.

Holding throughout (assay): protein binding microarray; high values mean tight binding
Holding throughout (details): dsDNA, one strand shown

Assay [1] has as its target RELARELA (p65 homodimer) (Homo sapiens, UniProt Q04206 1-307).
Assay [2] has as its target p50p50 homodimer (Homo sapiens, UniProt P19838 7-356).
For assay [3], the target named is T1, p52p52 homodimer (Homo sapiens, UniProt Q00653 4-332).
T1 sequence: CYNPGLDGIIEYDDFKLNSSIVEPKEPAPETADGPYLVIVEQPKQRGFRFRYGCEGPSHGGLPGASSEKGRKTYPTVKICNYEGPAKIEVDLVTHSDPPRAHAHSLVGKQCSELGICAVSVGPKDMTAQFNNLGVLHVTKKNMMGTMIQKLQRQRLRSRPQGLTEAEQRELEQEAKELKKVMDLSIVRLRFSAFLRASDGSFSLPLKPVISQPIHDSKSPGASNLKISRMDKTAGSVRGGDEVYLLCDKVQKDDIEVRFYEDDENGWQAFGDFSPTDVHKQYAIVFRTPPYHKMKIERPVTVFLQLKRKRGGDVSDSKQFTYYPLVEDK

Assay [4] concerns the target RELA (p65) subunit of heterodimer;p50 subunit (Homo sapiens;Homo sapiens, UniProt Q04206;P19838 1-307;7-356).
Assay [5] has as its target RELA (p65) subunit of heterodimer;p52 subunit (Homo sapiens;Homo sapiens, UniProt Q04206;Q00653 1-307;4-332).
Assay [6] concerns the target RELB subunit;p50 subunit (Homo sapiens;Homo sapiens, UniProt Q01201;P19838 120-401;7-356).
Assay [7] deals with T2, RELB subunit;p52 subunit (Homo sapiens;Homo sapiens, UniProt Q01201;Q00653 120-401;4-332).
T2 sequence 1: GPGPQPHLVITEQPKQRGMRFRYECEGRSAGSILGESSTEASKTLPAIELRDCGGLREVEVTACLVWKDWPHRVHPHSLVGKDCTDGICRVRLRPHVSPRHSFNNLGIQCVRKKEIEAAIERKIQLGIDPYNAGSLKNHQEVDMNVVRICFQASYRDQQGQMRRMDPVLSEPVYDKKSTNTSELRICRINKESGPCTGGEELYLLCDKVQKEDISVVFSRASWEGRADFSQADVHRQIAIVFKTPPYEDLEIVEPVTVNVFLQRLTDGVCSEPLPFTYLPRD
T2 sequence 2: T1 sequence

Assay [8] concerns the target C-Rel subunit;p50 subunit (Homo sapiens;Homo sapiens, UniProt Q04864;P19838 1-285;7-356).
Assay [9] has as its target T3, C-Rel subunit;p52 subunit (Homo sapiens;Homo sapiens, UniProt Q04864;Q00653 1-285;4-332).
T3 sequence 1: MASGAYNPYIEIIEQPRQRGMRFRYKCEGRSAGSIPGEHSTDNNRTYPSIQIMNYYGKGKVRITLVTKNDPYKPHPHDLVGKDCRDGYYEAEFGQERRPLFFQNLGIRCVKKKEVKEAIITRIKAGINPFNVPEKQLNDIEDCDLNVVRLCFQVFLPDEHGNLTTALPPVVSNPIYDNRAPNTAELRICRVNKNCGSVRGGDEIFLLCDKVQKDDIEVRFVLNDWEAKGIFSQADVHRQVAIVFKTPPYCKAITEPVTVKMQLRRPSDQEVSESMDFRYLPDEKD
T3 sequence 2: T1 sequence

Sequence of RELARELA (p65 homodimer) (Q04206 1-307): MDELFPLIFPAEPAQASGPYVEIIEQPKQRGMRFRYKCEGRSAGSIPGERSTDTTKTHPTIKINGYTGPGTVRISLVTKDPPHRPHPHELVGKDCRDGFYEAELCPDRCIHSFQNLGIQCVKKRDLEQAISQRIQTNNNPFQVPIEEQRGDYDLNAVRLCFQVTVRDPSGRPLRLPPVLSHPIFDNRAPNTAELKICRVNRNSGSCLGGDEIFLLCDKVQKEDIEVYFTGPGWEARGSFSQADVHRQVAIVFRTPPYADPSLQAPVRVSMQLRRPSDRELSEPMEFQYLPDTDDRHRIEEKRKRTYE
Sequence of RELA (p65) subunit of heterodimer;p50 subunit (Q04206 1-307, chain 1 of 2): as the sequence (Q04206 1-307) above
Sequence of RELA (p65) subunit of heterodimer;p50 subunit (P19838 7-356, chain 2 of 2): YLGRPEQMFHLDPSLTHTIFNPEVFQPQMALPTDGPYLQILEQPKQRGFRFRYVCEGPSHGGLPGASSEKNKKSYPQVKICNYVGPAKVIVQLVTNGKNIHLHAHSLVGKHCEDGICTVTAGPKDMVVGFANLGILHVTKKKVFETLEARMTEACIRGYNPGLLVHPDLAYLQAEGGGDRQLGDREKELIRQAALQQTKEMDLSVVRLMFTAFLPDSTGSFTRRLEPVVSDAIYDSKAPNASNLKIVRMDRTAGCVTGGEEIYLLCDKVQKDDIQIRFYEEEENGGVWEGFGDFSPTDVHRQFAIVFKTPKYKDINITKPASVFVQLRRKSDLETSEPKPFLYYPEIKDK
Sequence of p50p50 homodimer (P19838 7-356): as the sequence (P19838 7-356, chain 2 of 2) above

For the sequence GGATGGCTCCT, the binding signal is -0.414 z-score in assay [1]; -1.51 z-score in assay [2]; -0.721 z-score in assay [3]; -1.07 z-score in assay [4]; -1.08 z-score in [5]; -1.19 z-score in assay [6]. Also, the figures for the binding signal in [7], in assay [8] and in assay [9] were -1.05 z-score, -1.64 z-score and -0.938 z-score, respectively.

On to AAATTCATCCT, for which the binding signal in [1] is 0.0684 z-score; in assay [2] it was -0.972 z-score; in assay [3] it was -0.568 z-score; in assay [4], -0.664 z-score; in assay [5], -0.9 z-score; in assay [6], -0.972 z-score. The binding signal was -0.72 z-score in assay [7], -1.11 z-score in assay [8] and -0.904 z-score in assay [9].

Take CAAGGATTCCC: the binding signal in assay [1] amounted to 1.01 z-score; in [2] it was 0.585 z-score; in assay [3], 0.314 z-score; in [4], 0.704 z-score; in assay [5], 0.382 z-score; in assay [6], 0.457 z-score. The binding signal in assay [7] stood at 0.419 z-score; in assay [8], 0.93 z-score; in assay [9] it was 0.576 z-score.

Turning to AAAATAACCCC, the binding signal in assay [1] stood at 0.617 z-score; in assay [2], 1.07 z-score; in assay [3], 1.26 z-score; in [4] it was 1.03 z-score; in [5], 1.24 z-score; in [6] it was 0.895 z-score. For the same sequence, the binding signal in assay [7] was determined as 1.14 z-score; in assay [8], 0.682 z-score; in assay [9] it was 1.16 z-score.

CAATGGGCCCC: the binding signal was -0.62 z-score in assay [1]; -0.565 z-score in assay [2]; -0.242 z-score in assay [3]; -0.699 z-score in assay [4]; -0.472 z-score in assay [5]; -0.379 z-score in [6]. Also, the binding signal is -0.185 z-score in assay [7], -0.565 z-score in [8] and -0.638 z-score in [9].

Consider CGAATATTCCC, for which the binding signal in [1] was found to be 1.87 z-score; in assay [2], 0.695 z-score; in [3], 0.525 z-score; in [4], 0.873 z-score; in assay [5] it was 0.929 z-score; in [6], 0.405 z-score. Besides, the binding signal in [7] stood at 0.536 z-score; in [8], 0.941 z-score; in assay [9] it was 0.858 z-score.

As to AGAAGGGTCCC, the binding signal in [1] was -0.591 z-score; in assay [2], -0.215 z-score; in assay [3], 0.0384 z-score; in assay [4] it was -0.173 z-score; in assay [5] it was -0.123 z-score; in [6], -0.00663 z-score. Besides, the binding signal in assay [7] was -0.0866 z-score; in assay [8], -0.405 z-score; in assay [9], -0.315 z-score.

AAGTGTTCCCC: the binding signal came out at 0.872 z-score in [1]; 0.916 z-score in assay [2]; 0.928 z-score in [3]; 1.24 z-score in [4]; 0.915 z-score in assay [5]; 1.13 z-score in assay [6]. Also, the binding signal was determined as 1.14 z-score in assay [7], 1.33 z-score in [8] and 0.844 z-score in assay [9].

As to GAAAACCCCCT, the binding signal in assay [1] was determined as 1.83 z-score; in assay [2] it was 1.6 z-score; in [3], 2.75 z-score; in assay [4] it was 2.46 z-score; in assay [5] it was 2.59 z-score; in [6] it was 3.02 z-score. In addition, the binding signal is 2.62 z-score in [7], 1.99 z-score in assay [8] and 2.86 z-score in assay [9].

On to AGAGAGATCCC, for which the binding signal in [1] was -0.281 z-score; in assay [2], -0.511 z-score; in [3], -0.367 z-score; in assay [4] it was -0.448 z-score; in [5], -0.506 z-score; in assay [6], -0.355 z-score. For the same sequence, the binding signal was -0.569 z-score in assay [7], -0.565 z-score in assay [8] and -0.502 z-score in assay [9].

For the sequence AAAGACTCCCT, the binding signal in assay [1] is -0.338 z-score; in [2], 0.719 z-score; in assay [3], 0.0106 z-score; in assay [4] it was 0.327 z-score; in [5] it was 0.161 z-score; in assay [6], 0.395 z-score. For the same sequence, the binding signal in [7] is 0.156 z-score; in [8] it was -0.0953 z-score; in [9] it was 0.0126 z-score.

For the sequence CAGTTACTCCT, the binding signal in assay [1] is -0.453 z-score; in [2] it was -1.22 z-score; in assay [3], -0.649 z-score; in assay [4], -0.763 z-score; in [5], -0.94 z-score; in assay [6], -0.976 z-score. In addition, the binding signal was -0.763 z-score in assay [7], -1.08 z-score in assay [8] and -0.871 z-score in assay [9].

As for AAGGTAGCCCC, the binding signal in assay [1] was -0.468 z-score; in assay [2] it was 0.424 z-score; in assay [3], 0.109 z-score; in assay [4], -0.162 z-score; in [5] it was 0 z-score; in assay [6] it was 0.152 z-score. Besides, the values for the binding signal in assay [7], in [8] and in assay [9] were 0.184 z-score, 0.249 z-score and 0.217 z-score, respectively.

With AAAAGAATCCC, the binding signal came out at 0.306 z-score in [1]; 0.444 z-score in [2]; 0.44 z-score in [3]; 0.389 z-score in [4]; 0.575 z-score in assay [5]; 0.356 z-score in assay [6]. Moreover, the results for the binding signal in assay [7], in assay [8] and in assay [9] were 0.317 z-score, 0.495 z-score and 0.359 z-score, respectively.

In the case of AAGAAAGCCCT, the binding signal in assay [1] is -0.308 z-score; in [2], -0.8 z-score; in [3], -0.426 z-score; in assay [4], -0.68 z-score; in assay [5], -0.581 z-score; in assay [6], -0.838 z-score. Moreover, the binding signal was -0.728 z-score in assay [7], -0.563 z-score in assay [8] and -0.671 z-score in assay [9].
